This is an account of results in PubChem BioAssay (Tox21).

The target in experiment [1] is Thyrotropin receptor (Homo sapiens) (UniProt P16473). Kind of experiment: qHTS assay to identify small molecule antagonists of the thyroid stimulating hormone receptor (TSHR) signaling pathway (AID 1259385; calls by dose curve; further: nearly all actives have a fitted effect of over 20% in size; further: potency means the concentration at half of the fitted maximal effect). In short, it runs like this:
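TSHR-HEK293 cells were plated and held 18 h at 37C/5% CO2, then given compound plus Ro20-1724 and stimulated with TSH at 1.5 ng/mL final. After 30 min at room temperature, cAMP was detected with cAMP-d2/anti-cAMP-cryptate (1 h) by fluorescence.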

Experiment [2] has as its target Progesterone receptor (Homo sapiens) (UniProt P06401). Kind of experiment: qHTS assay to identify small molecule agonists of the progesterone receptor (PR) signaling pathway (AID 1346784; calls by dose curve; further: on the % scale 0 is the no-effect control and ±100 the full control effect; nearly all actives have a fitted effect of over 30% in size). In short, it runs like this: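 Agonist qHTS: compounds pinned onto 3,000 PR-UAS-bla HEK 293T cells per well in charcoal-stripped serum medium, 16hr at 37C, then beta-lactamase activity measured by LiveBLAzer FRET fluorescence after 2 hours at room temperature.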

Experiment [3] in a line: qHTS assay to identify small molecule antagonists of the TGF-beta/Smad signaling pathway - cell viability counter screen (AID 1346824). Further: on the % scale 0 is the no-effect control and ±100 the full control effect; nearly all actives have a fitted effect of over 50% in size. In short, it runs like this:
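SBE-bla HEK 293T cells were plated overnight at 37 C, then given compounds in DMSO plus TGF-beta1 (added as 0.25 ng/mL solution) for 5 hr. After the bla read, CellTiter-Glo was added to the same wells and luminescence read after 30 min at room temperature.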

Experiment [4] in a line: qHTS assay to identify small molecule agonists of the TGF-beta/Smad signaling pathway - cell viability counter screen (AID 1346829). Further: top concentration of the series differs between compounds; on the % scale 0 is the no-effect control and ±100 the full control effect; nearly all actives have a fitted effect of over 45% in size. A digest of the protocol:
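Here the cytotoxicity of library compounds is measured in SBE-bla HEK 293T cells treated for 5 hr, using CellTiter-Glo added to wells already read for the beta-lactamase reporter.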

Experiment [5] addresses Thyrotropin-releasing hormone receptor (Homo sapiens) (UniProt P34981). The experiment can be described thus: qHTS assay to identify small molecule antagonists of the thyrotropin-releasing hormone receptor (TRHR) signaling pathway (AID 1346877; active means well fitted inhibition curve with a large enough effect in the repeat runs, not every such curve was filed as active; further: series mostly up to about 51 µM; on the % scale 0 is the no-effect control and ±100 the full control effect). In short, it runs like this:
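Screening used HEK293 cells engineered with TRHR, with a brief 5 min room-temperature compound exposure preceding addition of TRH to 1 nM. The read-out was kinetic calcium-dye fluorescence, concentration-response from 15 doses in triplicate.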

For experiment [6] the target is unchanged. Kind of experiment: qHTS assay to identify small molecule agonists of the thyrotropin-releasing hormone receptor (TRHR) signaling pathway (AID 1346891; calls by dose curve; further: series mostly up to about 58 µM; on the % scale 0 is the no-effect control and ±100 the full control effect). A digest of the protocol:
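Agonist-mode intracellular calcium readout: kinetic fluorescence over 3 min at 1 s intervals after compound addition to TRHR-HEK293 cells (18 h seeded, 2 h dye-loaded at 37 C). Fifteen concentrations, triplicates.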

Experiment [7] in a line: Human pregnane X receptor (PXR) small molecule agonists, qHTS cell viability counter screen (AID 1346977). Further: nearly all actives have a fitted effect of over 50% in size. Further: potency means the concentration at half of the fitted maximal effect. In short, it runs like this: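 Same-well viability read: CellTiter-Fluor added after 23 hr compound exposure, fluorescence measured 1 hr later. Cells were PXR-Luc HepG2 seeded at 2,000/well in 5% charcoal-stripped FBS medium, rested 5 hr before dosing at 37 C.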
Experiment [8] is described as follows: Caspase-3/7 induction in CHO-K1 cells by small molecules, qHTS cell viability counter screen (AID 1346979). Further: nearly all actives have a fitted effect of over 35% in size. Further: potency means the concentration at half of the fitted maximal effect. In short, it runs like this: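 Cytotoxicity counter screen: CellTiter-Fluor added to compound-treated wild-type CHO-K1 cells at 16 h (37C, 5% CO2), fluorescence measured 1 h later; same wells as caspase-3/7 measurement.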
Experiment [9] can be described thus: Caspase-3/7 induction in HepG2 cells by small molecules, qHTS cell viability counter screen (AID 1346981). Further: nearly all actives have a fitted effect of over 30% in size. Further: potency means the concentration at half of the fitted maximal effect. A digest of the protocol: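 Multiplexed with the caspase-3/7 assay: HepG2 cells, 16 hr compound treatment, CellTiter-Fluor viability detection by fluorescence.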
Experiment [10] has as its target Nuclear receptor subfamily 1 group I member 2 (Homo sapiens) (UniProt O75469). Kind of experiment: Human pregnane X receptor (PXR) small molecule agonists, qHTS assay (AID 1346982). Further: nearly all actives have a fitted effect of over 35% in size. Further: potency means the concentration at half of the fitted maximal effect. On activation: on the % scale 0 is the no-effect control and ±100 the full control effect. In short, it runs like this: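 We seeded PXR-Luc HepG2 cells in assay medium containing 5% charcoal-stripped FBS, added compounds 5 hr later, incubated 24 hr, and read luminescence with ONE-Glo reagent.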

The nature of experiment [11]: qHTS assay to identify small molecule agonists of the estrogen receptor alpha (ER-alpha) signaling pathway in the presence of an antagonist - cell viability counter screen (AID 1259386).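 Further: series mostly up to about 92 µM; cells exposed to compounds for 22 h at 37 °C before the viability read; on the % scale 0 is the no-effect control and ±100 the full control effect; nearly all actives have a fitted effect of over 30% in size.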 A digest of the protocol:
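ICI-182,780 at 10.0nM final accompanies the compound titration (15 concentrations, 22hr, 37C) on VM7Luc4E2 cells. The CellTiter-Fluor fluorescence readout runs in the same wells as the luciferase assay.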

Experiment [12] addresses Progesterone receptor (Homo sapiens) (UniProt P06401). The experiment can be described thus: qHTS assay to identify small molecule antagonists of the progesterone receptor (PR) signaling pathway (AID 1346795; active means well fitted inhibition curve with a large enough effect in the signal ratio in the repeat runs, not every such curve was filed as active; the % refers to the signal ratio; further: potency means the concentration at half of the fitted maximal effect). In short, it runs like this: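 Antagonist mode with agonist R5020 at 1 nM final and 16 hr incubation at 37C. Reporter was beta-lactamase driven by UAS in HEK293T (PR-UAS-bla), 2% charcoal-stripped serum; signal from LiveBLAzer FRET substrate, 2 hr at room temperature.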

The nature of experiment [13]: qHTS assay to identify small molecule antagonists of the progesterone receptor (PR) signaling pathway - cell viability counter screen (AID 1346798). Further: nearly all actives have a fitted effect of over 50% in size. Further: potency means the concentration at half of the fitted maximal effect. A digest of the protocol: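 Cytotoxicity read as CellTiter-Glo luminescence (30 min, room temperature) in the same wells as the beta-lactamase readout. HEK293T PR-UAS-bla cells in charcoal-stripped 2% FBS received compound and R5020, then 16 h at 37C, 5% CO2.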

A short description of experiment [14]: qHTS assay to identify small molecule agonists of the TGF-beta/Smad signaling pathway (AID 1346859; active means well fitted activation curve with a large enough effect in the signal ratio in the repeat runs, not every such curve was filed as active; the % refers to the signal ratio; further: series mostly up to about 77 µM; on the % scale 0 is the no-effect control and ±100 the full control effect). In short, it runs like this: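 Fluorescence (ex 405 nm; em 460 and 530 nm) was read 2 h after LiveBLAzer FRET substrate at RT. The preceding compound treatment of overnight-plated SBE-bla HEK293T cells lasted 5 h at 37 C.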
Experiment [15] is described as follows: Caspase-3/7 induction in HepG2 cells by small molecules, qHTS assay (AID 1346978). Further: on the % scale 0 is the no-effect control and ±100 the full control effect; nearly all actives have a fitted effect of over 15% in size. A digest of the protocol: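 Wild-type HepG2 cells (2,000/well) were settled 5 h at 37 C, 5% CO2, then exposed to compounds in DMSO for 17 h. Caspase-3/7 activity was read by luminescence 30 min after adding Caspase-Glo 3/7 reagent at room temperature.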
Experiment [16] can be described thus: Caspase-3/7 induction in CHO-K1 cells by small molecules, qHTS assay (AID 1346980). Further: on the % scale 0 is the no-effect control and ±100 the full control effect; nearly all actives have a fitted effect of over 15% in size. In short, it runs like this: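 Wild-type cells were seeded at 1,500 per well and settled 5 hr at 37 C, 5% CO2, then exposed to DMSO-dissolved compounds for 17 hr. Caspase-Glo 3/7 reagent was added, and luminescence was read after 30min at room temperature.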
In experiment [17] the target is Nuclear receptor subfamily 1 group I member 2 (Rattus norvegicus) (UniProt Q9R1A7). The experiment can be described thus: Rat pregnane X receptor (rPXR) activation by small molecules, qHTS assay (AID 1346983). Further: nearly all actives have a fitted effect of over 20% in size. Further: potency means the concentration at half of the fitted maximal effect. Conditions: rPXR luciferase reporter cells, One-Glo luminescence, 24 h; max activation: hits give high values. A digest of the protocol:
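Cell-based rPXR luciferase reporter assay, 2,000 cells per well, rested 5hr at 37 C before compound addition in DMSO, then 24 hr at 37 C. One-Glo reagent was added and luminescence read after 30 min at room temperature.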

In experiment [18] the target is Nuclear receptor subfamily 1 group I member 2 (Homo sapiens) (UniProt O75469). Kind of experiment: CYP3A4 induction through human pregnane X receptor (PXR) by small molecules, qHTS assay (AID 1346984). Further: nearly all actives have a fitted effect of over 40% in size. Further: potency means the concentration at half of the fitted maximal effect. In short, it runs like this:
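qHTS, concentration-response format: HepG2 DPX-2 line, PXR/CYP3A4-luc. Exposure 24 h, 37C. Substrate Luciferin-IPA 3uM final, 3 h. Detection One-Glo, 30 min RT.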

For experiment [19] the target is unchanged. Kind of experiment: Human pregnane X receptor (PXR) activation by small molecules, qHTS assay (AID 1346985). Further: nearly all actives have a fitted effect of over 40% in size. Further: potency means the concentration at half of the fitted maximal effect. In short, it runs like this: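 DPX-2 cells (HepG2 co-transfected with a PXR response element and a CYP3A4-promoter luciferase construct) were seeded at 2,000 per well, rested 5 hr at 37C, then exposed to DMSO-dissolved compounds for 24 hr. Activation was read as luciferase luminescence.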

Experiment [20] can be described thus: qHTS assay to identify small molecule agonists of the progesterone receptor (PR) signaling pathway - cell viability counter screen (AID 1346799; calls by dose curve; further: potency means the concentration at half of the fitted maximal effect; nearly all actives have a fitted effect of over 45% in size). A digest of the protocol:
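Cytotoxicity measured by CellTiter-Glo luminescence (30 min, RT) in the same wells as the PR beta-lactamase agonist read. Those HEK293T cells had 16 h compound treatment at 37 C in 2% charcoal-stripped FBS medium.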

A number with no mark means an inactive call. Inconclusive results are not listed. Active and inactive are the calls of the source. Unless noted, the call rests on the fitted dose curve; in most records, active means well fitted curve in the direction sought with a large enough effect in the repeat runs; inconclusive means weak or mixed curves; inactive means no such curve, though single readings can be large; an effect the other way counts as inactive or inconclusive.

Sequence of Thyrotropin-releasing hormone receptor (Homo sapiens) (P34981 whole entry, looked up): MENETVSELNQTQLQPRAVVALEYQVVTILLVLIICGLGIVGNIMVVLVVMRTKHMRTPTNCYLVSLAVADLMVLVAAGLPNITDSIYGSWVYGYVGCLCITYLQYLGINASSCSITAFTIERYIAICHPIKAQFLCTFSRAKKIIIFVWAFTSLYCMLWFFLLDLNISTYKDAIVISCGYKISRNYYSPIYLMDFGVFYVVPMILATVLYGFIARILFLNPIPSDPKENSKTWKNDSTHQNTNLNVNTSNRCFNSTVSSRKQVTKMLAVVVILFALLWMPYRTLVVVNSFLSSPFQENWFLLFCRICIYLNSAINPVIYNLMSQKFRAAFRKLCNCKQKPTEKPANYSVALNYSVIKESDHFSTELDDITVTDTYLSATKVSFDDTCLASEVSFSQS
Sequence of Thyrotropin receptor (Homo sapiens) (P16473 whole entry, looked up): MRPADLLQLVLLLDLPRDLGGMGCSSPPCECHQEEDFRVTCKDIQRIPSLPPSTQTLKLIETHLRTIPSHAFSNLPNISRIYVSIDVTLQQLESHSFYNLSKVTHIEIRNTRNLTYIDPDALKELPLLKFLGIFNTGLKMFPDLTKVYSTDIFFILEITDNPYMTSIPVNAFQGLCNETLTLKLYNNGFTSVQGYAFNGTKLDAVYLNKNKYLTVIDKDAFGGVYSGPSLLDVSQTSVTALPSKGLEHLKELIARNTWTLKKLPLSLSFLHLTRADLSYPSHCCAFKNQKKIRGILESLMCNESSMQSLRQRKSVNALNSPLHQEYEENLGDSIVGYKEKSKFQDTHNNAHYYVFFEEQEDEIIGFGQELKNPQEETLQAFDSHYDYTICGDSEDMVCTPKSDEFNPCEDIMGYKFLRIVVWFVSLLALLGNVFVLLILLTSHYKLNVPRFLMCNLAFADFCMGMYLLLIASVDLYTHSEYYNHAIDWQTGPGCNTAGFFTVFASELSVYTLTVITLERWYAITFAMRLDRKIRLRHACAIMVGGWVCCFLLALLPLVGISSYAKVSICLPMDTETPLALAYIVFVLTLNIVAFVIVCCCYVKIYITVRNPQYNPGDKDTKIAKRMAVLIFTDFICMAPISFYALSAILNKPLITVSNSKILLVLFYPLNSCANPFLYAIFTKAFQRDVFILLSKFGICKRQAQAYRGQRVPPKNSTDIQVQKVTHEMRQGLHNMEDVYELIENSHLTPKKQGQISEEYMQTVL
Sequence of Progesterone receptor (Homo sapiens) (P06401 whole entry, looked up): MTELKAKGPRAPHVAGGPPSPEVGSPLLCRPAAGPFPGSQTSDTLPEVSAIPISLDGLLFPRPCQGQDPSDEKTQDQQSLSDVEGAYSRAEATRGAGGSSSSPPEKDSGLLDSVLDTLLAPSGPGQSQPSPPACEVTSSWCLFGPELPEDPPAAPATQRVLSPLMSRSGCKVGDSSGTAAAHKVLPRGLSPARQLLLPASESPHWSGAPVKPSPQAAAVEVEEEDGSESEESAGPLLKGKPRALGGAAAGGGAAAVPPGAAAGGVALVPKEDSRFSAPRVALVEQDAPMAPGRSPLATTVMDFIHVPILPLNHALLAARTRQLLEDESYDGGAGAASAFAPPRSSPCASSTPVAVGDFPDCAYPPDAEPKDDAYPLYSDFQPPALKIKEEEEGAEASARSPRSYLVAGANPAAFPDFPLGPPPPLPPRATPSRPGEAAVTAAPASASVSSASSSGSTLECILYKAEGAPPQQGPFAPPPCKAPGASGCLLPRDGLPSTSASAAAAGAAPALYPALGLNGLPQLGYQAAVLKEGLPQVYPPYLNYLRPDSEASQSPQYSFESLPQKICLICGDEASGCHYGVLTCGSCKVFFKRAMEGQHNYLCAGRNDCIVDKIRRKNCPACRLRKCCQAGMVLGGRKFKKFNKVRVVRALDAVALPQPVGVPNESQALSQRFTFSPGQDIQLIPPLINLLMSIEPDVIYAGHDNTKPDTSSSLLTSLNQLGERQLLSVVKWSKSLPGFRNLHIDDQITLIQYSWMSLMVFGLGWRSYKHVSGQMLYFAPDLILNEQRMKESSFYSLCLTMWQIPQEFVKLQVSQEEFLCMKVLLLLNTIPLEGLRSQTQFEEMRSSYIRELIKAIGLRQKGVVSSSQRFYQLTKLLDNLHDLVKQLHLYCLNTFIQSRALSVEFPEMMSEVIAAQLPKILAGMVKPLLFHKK
Sequence of Nuclear receptor subfamily 1 group I member 2 (Rattus norvegicus) (Q9R1A7 whole entry, looked up): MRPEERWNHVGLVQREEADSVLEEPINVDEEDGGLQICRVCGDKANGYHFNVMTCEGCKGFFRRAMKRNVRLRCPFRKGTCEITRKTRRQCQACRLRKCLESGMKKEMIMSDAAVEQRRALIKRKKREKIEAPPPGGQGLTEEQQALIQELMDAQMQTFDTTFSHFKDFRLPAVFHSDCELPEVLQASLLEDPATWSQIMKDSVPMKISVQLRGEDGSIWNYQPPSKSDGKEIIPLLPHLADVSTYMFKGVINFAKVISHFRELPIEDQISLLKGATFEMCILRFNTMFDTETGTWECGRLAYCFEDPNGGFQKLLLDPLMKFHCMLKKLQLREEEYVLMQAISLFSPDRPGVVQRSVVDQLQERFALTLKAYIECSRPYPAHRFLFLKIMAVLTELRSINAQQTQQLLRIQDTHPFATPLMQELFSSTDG
Sequence of Nuclear receptor subfamily 1 group I member 2 (Homo sapiens) (O75469 whole entry, looked up): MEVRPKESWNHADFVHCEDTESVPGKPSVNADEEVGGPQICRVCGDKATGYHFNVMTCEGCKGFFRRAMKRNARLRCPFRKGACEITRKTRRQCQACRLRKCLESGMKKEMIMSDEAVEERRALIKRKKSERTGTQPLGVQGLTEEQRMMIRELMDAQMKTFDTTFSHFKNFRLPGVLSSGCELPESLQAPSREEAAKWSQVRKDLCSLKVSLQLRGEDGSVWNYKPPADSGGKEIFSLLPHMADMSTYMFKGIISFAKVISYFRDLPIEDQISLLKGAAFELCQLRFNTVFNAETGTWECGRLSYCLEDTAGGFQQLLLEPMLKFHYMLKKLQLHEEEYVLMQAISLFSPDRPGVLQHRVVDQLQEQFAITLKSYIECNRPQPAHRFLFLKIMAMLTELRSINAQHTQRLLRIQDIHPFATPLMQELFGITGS

With `CN1C[C@H](C(=O)N[C@]2(C)O[C@@]3(O)[C@@H]4CCCN4C(=O)[C@H](Cc4ccccc4)N3C2=O)C[C@@H]2c3cccc4[nH]cc(c34)C[C@H]21`, the Potency in experiment [1] was 11.9 µM (active); in [7], 21.1 µM (active); in experiment [8], 26.6 µM (active); in experiment [9], 26.6 µM (active); in [10] it was 10.6 µM (active). The Potency result in [2], in [3], in experiment [4] and in [6] was “inactive” each time. Moreover, the outcome in experiment [5] was inactive.
Consider `Cc1ccc(OC(=O)c2ccccc2O)cc1`, for which the Potency entry in experiment [11], in experiment [2], in experiment [12], in experiment [13], in experiment [3] and in experiment [4] was “inactive” each time. Moreover, the Potency result in experiment [14], in experiment [6], in experiment [7], in experiment [15], in [8] and in experiment [16] was “inactive” in each case. Moreover, the Potency result in [9] and in experiment [10] was “inactive” in each case. Further, in [5], the call was inactive.
Consider `Cc1ccc2c(Br)cc(Br)c(O)c2n1`, for which the Potency entry in [1], in [3], in experiment [4], in experiment [14], in experiment [6] and in experiment [7] was “inactive” in each case. Besides, the Potency entry in [15], in experiment [16], in experiment [9] and in [18] was “inactive” in each case. Further, the Potency in [12] is 18.8 µM (active); in experiment [8] it was 21.1 µM (active); in experiment [10], 11.9 µM (active). Besides, the result in experiment [5] was inactive. Moreover, in [17], the max activation is -3.38%.
For `COc1ncnc(NS(=O)(=O)c2ccc(N)cc2)c1OC`, the Potency result in experiment [11], in experiment [2], in [12], in [13], in experiment [3] and in experiment [4] was “inactive” throughout. Further, the Potency entry in experiment [14], in experiment [6], in experiment [7], in experiment [15], in [8] and in experiment [16] was “inactive” throughout. Further, the Potency entry in experiment [9], in [10], in [18] and in [19] was “inactive” each time. Besides, the call in experiment [5] was inactive. For the same compound, in experiment [17], the max activation was -3.86%.
For `Oc1c(I)cc(I)c2cccnc12`, the Potency entry in experiment [1], in experiment [2], in [13], in experiment [3], in experiment [4] and in experiment [14] was “inactive” each time. Further, the Potency entry in experiment [6], in [7], in experiment [15], in experiment [16] and in [9] was “inactive” each time. In experiment [12], the Potency was 7.5 µM (active). Also, the result in experiment [5] was inactive.
For the compound `Cc1ccccc1N=C(N)Nc1ccccc1C`, the Potency result in experiment [1], in experiment [2], in experiment [12], in [13], in experiment [3] and in [4] was “inactive” throughout. Also, the Potency result in experiment [14], in [6], in [7], in experiment [15], in experiment [8] and in experiment [16] was “inactive” throughout. Moreover, the Potency result in experiment [9] and in experiment [10] was “inactive” throughout. Besides, in experiment [5], the compound was classed as inactive.
For the compound `CCCC(C(=O)OCCN(CC)CC)(c1ccccc1)c1ccccc1`, the Potency result in experiment [1], in [2], in experiment [13], in experiment [3], in [4] and in [14] was “inactive” in each case. The Potency result in [6], in [15] and in experiment [16] was “inactive” each time. Further, in experiment [5], the compound was called inactive. Moreover, the Potency was 26.6 µM (active) in experiment [7]; 10.6 µM (active) in [10]; 22.4 µM (active) in [17]; 10 µM (active) in experiment [18]; 15.8 µM (active) in [19].
On to `C[C@@H](CN(C)C)CN1c2ccccc2Sc2ccccc21`, for which the Potency entry in experiment [11], in experiment [2], in experiment [4], in experiment [14], in experiment [15] and in experiment [16] was “inactive” in each case. For the same compound, the Potency entry in experiment [9] and in [19] was “inactive” each time. The Potency in experiment [12] was 26.6 µM (active); in experiment [13], 18.8 µM (active); in [20], 10.6 µM (active).
